Experimental data taken from PubChem BioAssay (NCATS).
Results filed as inconclusive are left out. Where a call stands in place of a potency, no number is given. The source made the active and inactive calls. The call rests on the fitted dose curve; in most records, active means well fitted curve in the direction sought with a large enough effect; inconclusive means small, poorly fitted or top-dose-only effect, or another doubt; inactive means no such curve, though single readings can be large; an effect the other way counts as inactive or inconclusive.

Columns and labels:
[1] = Quantitative highthroughput screen to assess conditional lethalithy of NOMO1 cells grown in RPMI1640 with untreated serum (RPMI+s) (AID 1963876); further: nearly all actives have a fitted effect of over 35% in size; further: potency means the concentration at half of the fitted maximal effect
Outline: (§1)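 Each medium arm—HPLM with 10% dialyzed FBS, or RPMI1640 with 5 mM glucose and 10% untreated or dialyzed FBS—was screened against an 11-point, 3-fold compound titration for 48 h at 37 °C, with CellTiter-Glo luminescence as endpoint.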

[2] = Quantitative highthroughput screen to assess conditional lethalithy of NOMO1 cells grown in RPMI1640 with dialyzed fetal bovine serum (RPMI+ds) (AID 1963877); further: nearly all actives have a fitted effect of over 30% in size; further: potency means the concentration at half of the fitted maximal effect; on viability: series mostly up to about 46 µM
Outline: as §1

[3] = Quantitative highthroughput screen to assess conditional lethalithy of NOMO1 cells grown in Human Plasma-Like Medium with dialyzed fetal bovine serum (HPLM+ds) (AID 1963878); further: nearly all actives have a fitted effect of over 35% in size; further: potency means the concentration at half of the fitted maximal effect
Outline: as §1

[4] = Quantitative highthroughput screen to assess conditional lethalithy of P12 Ichikawa cells grown in Human Plasma-Like Medium with dialyzed fetal bovine serum (HPLM+ds) (AID 1963879); conditions: Potency: viability; further: nearly all actives have a fitted effect of over 35% in size; further: potency means the concentration at half of the fitted maximal effect; on viability: series mostly up to about 46 µM
Outline: as §1

[5] = Quantitative highthroughput screen to assess conditional lethalithy of P12 Ichikawa cells grown in RPMI1640 with dialyzed fetal bovine serum (RPMI+ds) (AID 1963880); conditions: Potency: P12-Ichikawa viability; further: nearly all actives have a fitted effect of over 35% in size; further: potency means the concentration at half of the fitted maximal effect
Outline: as §1

[6] = Quantitative highthroughput screen to assess conditional lethalithy of P12 Ichikawa cells grown in RPMI1640 with untreated serum (RPMI+s) (AID 1963881); conditions: Potency: viability; further: nearly all actives have a fitted effect of over 35% in size; further: potency means the concentration at half of the fitted maximal effect; on viability: series mostly up to about 46 µM
Outline: as §1

[7] = Cellular viability qHTS for adrenocortical cancer (ACC) cell line SW-13 (AID 1963989); conditions: SW-13 ACC cells viability, CellTiter-Glo, 48 h; activity (max response): hits give low values;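 further: cells grown in serum-free medium with ITS supplement; nearly all actives have a fitted effect of over 65% in size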
Outline: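 SW-13 cells in ITS-supplemented serum-free DMEM were plated overnight, then exposed for 48 h at 37C to compound titrations (up to 46 uM final). Viability was read by CellTiter-Glo luminescence; four-parameter logistic fits gave IC50 and efficacy.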

[8] = Cellular viability qHTS for adrenocortical cancer (ACC) cell line NCI-H295R (AID 1963990); further: nearly all actives have a fitted effect of over 60% in size; further: potency means the concentration at half of the fitted maximal effect
Outline: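 Luminescent ATP read-out (CellTiter-Glo, 20 min RT) after 48 h drug exposure of NCI-H295R cells; a titration up to 46 uM final. Data normalized to doxorubicin (100% inhibition) and DMSO (0%); 4-parameter fit gives IC50, max response.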

[9] = Quantitative highthroughput screen to assess conditional lethalithy of SEM cells grown in RPMI1640 with unreated serum (RPMI+s) (AID 1963883); further: nearly all actives have a fitted effect of over 35% in size; further: potency means the concentration at half of the fitted maximal effect
Outline: as §1

[10] = Quantitative highthroughput screen to assess conditional lethalithy of SEM cells grown in RPMI1640 with dialyzed fetal bovine serum (RPMI+ds) (AID 1963884); further: nearly all actives have a fitted effect of over 35% in size; further: potency means the concentration at half of the fitted maximal effect; on viability: series mostly up to about 46 µM
Outline: as §1

[11] = Quantitative highthroughput screen to assess conditional lethalithy of SEM cells grown in Human Plasma-Like Medium with dialyzed fetal bovine serum (HPLM+ds) (AID 1963882); further: nearly all actives have a fitted effect of over 35% in size; further: potency means the concentration at half of the fitted maximal effect; on viability: series mostly up to about 46 µM
Outline: as §1

SMILES: C[C@]12CC[C@@H]3c4ccc(O)cc4CC[C@H]3[C@H]1[C@@H](O)[C@@H](O)[C@H]2O
- Potency [1]: inactive
- Potency [2]: inactive
- Potency [3]: inactive
- Potency [4]: inactive
- Potency [5]: inactive
- Potency [6]: inactive
- activity (max response) [7]: -1.98% (inactive)
- Potency [8]: inactive

SMILES: C[C@H]1C[C@H]2[C@@H]3CCC4=CC(=O)C=C[C@]4(C)[C@@H]3C(=O)C[C@]2(C)[C@@]1(O)C(=O)CO
- Potency [1]: inactive
- Potency [2]: inactive
- Potency [3]: inactive
- Potency [4]: inactive
- Potency [5]: inactive
- Potency [6]: inactive
- Potency [9]: 20.9 µM (active)
- Potency [10]: 23.5 µM (active)

SMILES: CCC(C)(C)c1ccc(CC(C)CN2C[C@@H](C)O[C@@H](C)C2)cc1 (some centres undefined)
- Potency [1]: inactive
- Potency [2]: inactive
- Potency [3]: inactive
- Potency [4]: inactive
- Potency [5]: inactive
- Potency [6]: inactive
- Potency [9]: inactive
- Potency [10]: inactive
- Potency [8]: 18.4 µM (active)

SMILES: CCCCCOC(=O)Nc1nc(=O)n([C@@H]2O[C@H](C)[C@@H](O)C2O)cc1F (some centres undefined)
- Potency [1]: inactive
- Potency [2]: inactive
- Potency [3]: inactive
- Potency [4]: inactive
- Potency [5]: inactive
- Potency [6]: inactive
- Potency [9]: inactive
- Potency [10]: inactive

SMILES: CN1C(=O)C[C@H](C(=O)N[C@@H](Cc2cnc[nH]2)C(=O)N2CCC[C@@H]2C(N)=O)NC1=O
- Potency [1]: inactive
- Potency [2]: inactive
- Potency [3]: inactive
- Potency [4]: inactive
- Potency [5]: inactive
- Potency [6]: inactive
- Potency [8]: inactive

SMILES: Cc1ccc2c(c1)c1c(n2CCc2ccc(C)nc2)CCN(C)C1
- Potency [1]: inactive
- Potency [2]: inactive
- Potency [3]: inactive
- Potency [4]: inactive
- Potency [5]: inactive
- Potency [11]: inactive
- Potency [9]: inactive

SMILES: CCCCOCCOc1nc(-c2ccc(C(=O)O)c(F)c2)sc1C
- Potency [1]: inactive
- Potency [2]: inactive
- Potency [3]: inactive
- Potency [4]: inactive
- Potency [6]: inactive
- Potency [11]: inactive
- Potency [9]: inactive
- Potency [10]: inactive
- Potency [8]: inactive

SMILES: Cc1c(Cn2c(C)nc3c(C(=O)O)cc(N4CCOCC4)cc32)cccc1C(F)(F)F
- Potency [1]: inactive
- Potency [2]: inactive
- Potency [3]: 26.4 µM (active)
- Potency [4]: inactive
- Potency [6]: inactive
- Potency [11]: inactive
- Potency [9]: inactive
- Potency [10]: inactive
- activity (max response) [7]: 6.79% (inactive)

SMILES: CCOC(=O)C1=C(C)NC(=S)NC1c1cccc(O)c1 (centres undefined)
- Potency [1]: 0.148 µM (active)
- Potency [2]: 0.264 µM (active)
- Potency [3]: 0.235 µM (active)
- Potency [4]: 0.187 µM (active)
- Potency [6]: 0.148 µM (active)
- Potency [11]: 0.0743 µM (active)
- Potency [10]: 0.166 µM (active)
- Potency [8]: inactive

SMILES: O=C(O)[C@H]1O[C@H](Oc2cc3oc(-c4ccccc4)cc(=O)c3c(O)c2O)[C@H](O)[C@@H](O)[C@H]1O
- Potency [1]: inactive
- Potency [2]: inactive
- Potency [3]: inactive
- Potency [4]: inactive
- Potency [6]: 18.7 µM (active)
- Potency [11]: 18.7 µM (active)
- Potency [9]: 18.7 µM (active)

SMILES: COc1ccc(C=Cc2cc(OC)c(OC)c(OC)c2)cc1O
- Potency [1]: inactive
- Potency [2]: inactive
- Potency [3]: inactive
- Potency [4]: inactive
- Potency [9]: inactive
- Potency [10]: inactive

SMILES: CC(=O)OCC(=O)[C@@]12N=C(C)O[C@H]1C[C@H]1[C@@H]3CCC4=CC(=O)C=C[C@]4(C)[C@@H]3[C@@H](O)C[C@@]12C
- Potency [1]: inactive
- Potency [2]: inactive
- Potency [3]: inactive
- Potency [4]: 4.18 µM (active)
- Potency [9]: 23.5 µM (active)
- Potency [10]: 20.9 µM (active)

SMILES: C[C@]12CCC(=O)C=C1[C@@H]1CC1[C@H]1[C@H]3[C@@H]4C[C@H]4[C@@]4(CCC(=O)O4)[C@@]3(C)CC[C@H]12 (some centres undefined)
- Potency [1]: inactive
- Potency [2]: inactive
- Potency [3]: inactive
- Potency [4]: inactive
- Potency [6]: inactive
- Potency [11]: inactive
- Potency [9]: inactive
- Potency [10]: inactive

SMILES: CCCCCCOC(=O)N=C(N)c1ccc(NCc2nc3cc(C(=O)N(CCC(=O)OCC)c4ccccn4)ccc3n2C)cc1
- Potency [1]: 26.4 µM (active)
- Potency [2]: 26.4 µM (active)
- Potency [3]: 20.9 µM (active)
- Potency [4]: inactive
- Potency [11]: inactive
- Potency [9]: inactive
- Potency [10]: inactive

SMILES: CC(=O)N[C@@H]1[C@H](O[C@@H]2c3ccc(c(Cl)c3)Oc3cc4cc(c3O[C@H]3O[C@H](CO)[C@@H](O)[C@H](O)[C@H]3NC(=O)CCCCCCCC(C)C)Oc3ccc(cc3Cl)C[C@H]3NC(=O)[C@H](N)c5ccc(O)c(c5)Oc5cc(O)cc(c5)[C@H](NC3=O)C(=O)N[C@H]4C(=O)N[C@H]3C(=O)N[C@@H]2C(=O)N[C@@H](C(=O)O)c2cc(O)cc(O[C@H]4O[C@H](CO)[C@@H](O)[C@H](O)[C@H]4O)c2-c2cc3ccc2O)O[C@H](CO)[C@@H](O)[C@@H]1O
- Potency [1]: inactive
- Potency [2]: inactive
- Potency [3]: inactive
- Potency [4]: inactive
- Potency [6]: inactive
- Potency [11]: inactive
- Potency [9]: inactive
- Potency [10]: inactive

SMILES: CCCCCCCN(CC)CCCC(O)c1ccc(NS(C)(=O)=O)cc1 (centres undefined)
- Potency [1]: inactive
- Potency [2]: inactive
- Potency [3]: inactive
- Potency [4]: 13.2 µM (active)
- Potency [5]: 18.7 µM (active)
- activity (max response) [7]: -11.3% (inactive)
- Potency [8]: inactive

SMILES: COC(=O)N1CCN(Cc2cccc(NC(=O)Nc3ccc(C)nc3)c2F)CC1
- Potency [1]: inactive
- Potency [2]: inactive
- Potency [3]: inactive
- Potency [4]: inactive
- Potency [6]: inactive
- Potency [11]: inactive
- Potency [9]: inactive
- Potency [10]: inactive
- activity (max response) [7]: -16.4% (inactive)
- Potency [8]: inactive

SMILES: Cc1cccc(N(C)C(=S)Oc2ccc3ccccc3c2)c1
- Potency [1]: inactive
- Potency [2]: inactive
- Potency [3]: inactive
- Potency [4]: inactive
- Potency [6]: inactive
- Potency [11]: inactive
- Potency [9]: inactive
- Potency [10]: inactive
- activity (max response) [7]: 2.38% (inactive)

SMILES: CS(=O)(=O)c1ccc([C@@H](O)[C@@H](CO)NC(=O)C(Cl)Cl)cc1
- Potency [1]: inactive
- Potency [2]: inactive
- Potency [3]: inactive
- Potency [4]: inactive
- activity (max response) [7]: -8.84% (inactive)
- Potency [8]: inactive

SMILES: COc1cc(F)c(C(C)C)cc1-c1ccc(C(F)(F)F)cc1CN1C(=O)O[C@H](c2cc(C(F)(F)F)cc(C(F)(F)F)c2)[C@@H]1C
- Potency [1]: inactive
- Potency [2]: inactive
- Potency [3]: inactive
- Potency [4]: inactive
- Potency [6]: inactive
- Potency [11]: inactive
- Potency [9]: inactive
- Potency [10]: inactive
- activity (max response) [7]: -14.8% (inactive)
- Potency [8]: inactive

SMILES: CC(Cc1ccc(O)c(O)c1)(NN)C(=O)O (centres undefined)
- Potency [1]: inactive
- Potency [2]: inactive
- Potency [3]: inactive
- Potency [4]: inactive
- Potency [11]: inactive
- activity (max response) [7]: 0.463% (inactive)
- Potency [8]: inactive
